This note sets out measurements from PubChem BioAssay (NCATS).

“And” between values parts separate entries of the source, which are not always exact repeats. Equal entries are not always repeated. Records with an inconclusive call do not appear. A number with no mark means an inactive call. The source made the active and inactive calls. Calls come from the whole dose curve; as a rule, active = well fitted curve in the direction sought with a large enough effect; inconclusive = small, poorly fitted or top-dose-only effect, or another doubt; inactive = no such curve, though single readings can be large; an effect the other way counts as inactive or inconclusive.

Experiment [1] is described as follows: Viability qHTS for spleen associated tyrosine kinase inhibitor (SYKi) naive MV4-11 cells (AID 1963823). Note: nearly all actives have a fitted effect of over 40% in size. Note: potency is the fitted concentration of half-maximal effect. Summed up:
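In this viability screen, compounds acted on SYK inhibitor naive MV4-11 cells for three days (72 hr, 37 C). Remaining viable cells were measured by CellTiter-Glo luminescence following a 10 min room-temperature development.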
(In general: qHTS replaces the single test concentration by a dilution series.)

Experiment [2] can be described thus: Cellular viability qHTS for adrenocortical cancer (ACC) cell line SW-13 (AID 1963989).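 For activity (max response): cells grown in serum-free medium with ITS supplement; % is set by controls: 0 for no effect and ±100 for the full control effect.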 Note: nearly all actives have a fitted effect of over 65% in size. Note: potency is the fitted concentration of half-maximal effect. The conditions noted are these: SW-13 ACC cells viability, CellTiter-Glo, 48 h; activity (max response): active compounds read low. Summed up:
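SW-13 cells in ITS-supplemented serum-free DMEM were plated overnight, then exposed for 48 h at 37C to compound titrations (up to 46 uM final). Viability was read by CellTiter-Glo luminescence; four-parameter logistic fits gave IC50 and efficacy.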

The nature of experiment [3]: Cellular viability qHTS for adrenocortical cancer (ACC) cell line NCI-H295R (AID 1963990). Note: nearly all actives have a fitted effect of over 60% in size. Note: potency is the fitted concentration of half-maximal effect. Summed up: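 Luminescent ATP read-out (CellTiter-Glo, 20 min RT) after 48 h drug exposure of NCI-H295R cells; a titration up to 46 uM final. Data normalized to doxorubicin (100% inhibition) and DMSO (0%); 4-parameter fit gives IC50, max response.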
Experiment [4] can be described thus: Viability qHTS for spleen associated tyrosine kinase inhibitor (SYKi) drug resistant MV4-11 cells (AID 1963824). Note: nearly all actives have a fitted effect of over 35% in size. Note: potency is the fitted concentration of half-maximal effect. Summed up: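 SYK-inhibitor-resistant MV4-11 AML cells were seeded at 500 per well onto compound and cultured 72 hours (37 °C, 5% CO2). CellTiter-Glo was then added, and after 10 min at room temperature, luminescence gave viability.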
The nature of experiment [5]: Quantitative highthroughput screen to assess conditional lethalithy of P12 Ichikawa cells grown in Human Plasma-Like Medium with dialyzed fetal bovine serum (HPLM+ds) (AID 1963879). For Viability: series mostly up to about 46 µM. Note: nearly all actives have a fitted effect of over 35% in size. Note: potency is the fitted concentration of half-maximal effect. The conditions noted are these: Potency: viability. An outline of the steps: (§1)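 Each medium arm—HPLM with 10% dialyzed FBS, or RPMI1640 with 5 mM glucose and 10% untreated or dialyzed FBS—was screened against an 11-point, 3-fold compound titration for 48 h at 37 °C, with CellTiter-Glo luminescence as endpoint.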

A short description of experiment [6]: Quantitative highthroughput screen to assess conditional lethalithy of P12 Ichikawa cells grown in RPMI1640 with dialyzed fetal bovine serum (RPMI+ds) (AID 1963880).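 Note: 100% = DMSO wells and 0% = empty wells on each plate; nearly all actives have a fitted effect of over 35% in size.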 The conditions noted are these: Potency: P12-Ichikawa viability. An outline of the steps:
as §1

Experiment [7] in a line: Quantitative highthroughput screen to assess conditional lethalithy of P12 Ichikawa cells grown in RPMI1640 with untreated serum (RPMI+s) (AID 1963881).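 Note: series mostly up to about 46 µM; 100% = DMSO wells and 0% = empty wells without cells; nearly all actives have a fitted effect of over 35% in size.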 The conditions noted are these: Potency: viability. Summed up:
as §1

Experiment [8] is described as follows: Quantitative highthroughput screen to assess conditional lethalithy of SEM cells grown in Human Plasma-Like Medium with dialyzed fetal bovine serum (HPLM+ds) (AID 1963882). An outline of the steps:
as §1

Experiment [9] can be described thus: Quantitative highthroughput screen to assess conditional lethalithy of SEM cells grown in RPMI1640 with unreated serum (RPMI+s) (AID 1963883). Summed up: as §1
Experiment [10] is described as follows: Quantitative highthroughput screen to assess conditional lethalithy of SEM cells grown in RPMI1640 with dialyzed fetal bovine serum (RPMI+ds) (AID 1963884). An outline of the steps:
as §1

The nature of experiment [11]: Quantitative highthroughput screen to assess conditional lethalithy of NOMO1 cells grown in RPMI1640 with dialyzed fetal bovine serum (RPMI+ds) (AID 1963877).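 Note: series mostly up to about 46 µM; 100% = DMSO control wells and 0% = empty wells; nearly all actives have a fitted effect of over 30% in size.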 Summed up:
as §1

Experiment [12] can be described thus: Quantitative highthroughput screen to assess conditional lethalithy of NOMO1 cells grown in Human Plasma-Like Medium with dialyzed fetal bovine serum (HPLM+ds) (AID 1963878). Summed up: as §1

For the molecule `COc1ccc2c3c1O[C@H]1[C@@H](O)C=C[C@H]4[C@@H](C2)N(C)CC[C@@]341`, the Potency in experiment [1] was 37.8 µM (active); in [2] it was 14.1 µM (active); in experiment [3] it was 10 µM (active).
As for `CCOP(=S)(OCC)Oc1ccc2c(C)c(Cl)c(=O)oc2c1`, the Potency entry in experiment [1] and in [3] was “inactive” throughout. For the same molecule, the activity (max response) in [2] is 7.58%.
On to `CCOC(=O)c1ncn2c1CN(C)C(=O)c1c(I)cccc1-2`, for which, in experiment [1], the Potency entry was “inactive”. Also, the activity (max response) in experiment [2] was -2.47%.
As to `CC(=O)OCC1=C(C(=O)O)N2C(=O)[C@@H](N)[C@H]2SC1`, the Potency entry in [1] and in experiment [3] was “inactive” each time. Also, the activity (max response) in experiment [2] was 5.22%.
With `Cc1nnc2n1-c1sc(CCc3ccc(CC(C)C)cc3)cc1C(c1ccccc1Cl)=NC2C` (configuration not stated), the Potency was 5.8 µM (active) in experiment [1], 4.11 µM (active) in [4] and 8.2 µM (active) in [3].
With `O=C(Oc1ccc([N+](=O)[O-])cc1)N1CCC(C(O)(c2ccc3c(c2)OCO3)c2ccc3c(c2)OCO3)CC1`, the Potency result in experiment [1], in experiment [6], in experiment [7], in experiment [8] and in experiment [3] was “inactive” in each case. In experiment [5], the Potency was 14.8 µM (active). For the same molecule, the activity (max response) in experiment [2] is 5.03%.
Turning to `Oc1cc(Cl)ccc1Oc1ccc(Cl)cc1Cl`, the Potency was 19.7 µM (active) in experiment [1]; 7.85 µM (active) and 16.8 µM (active) in experiment [4]; 3.16 µM (active) and 18.4 µM (active) in experiment [3].
`COC[C@@H](NC(C)=O)C(=O)NCc1ccccc1`: the Potency entry in experiment [1], in [9], in [10] and in [3] was “inactive” in each case. Further, the activity (max response) in experiment [2] is 8.1% and 13.7%.
On to `CC(=O)Nc1ccc(OC[C@](C)(O)C(=O)Nc2ccc([N+](=O)[O-])c(C(F)(F)F)c2)cc1`, for which the Potency in experiment [1] is 16.6 µM (active). For the same molecule, the Potency entry in experiment [5], in experiment [6], in experiment [8] and in [3] was “inactive” throughout. The activity (max response) in experiment [2] is 0.634%.
Regarding `Cc1c(N)nc([C@H](CC(N)=O)NC[C@@H](N)C(N)=O)nc1C(=O)N[C@H](C(=O)N[C@@H](C)[C@H](O)[C@@H](C)C(=O)N[C@@H](C(=O)NCCc1nc(-c2nc(C(=O)NCCC[S+](C)C)cs2)cs1)[C@@H](C)O)C(O[C@H]1O[C@H](CO)[C@H](O)[C@@H](O)[C@H]1O[C@H]1O[C@H](CO)[C@@H](O)[C@H](OC(N)=O)[C@@H]1O)c1cnc[nH]1` (some centres not stated), the Potency entry in experiment [1] is “inactive”. The activity (max response) in [2] is -30.2%.
Turning to `CCN[C@H](C)Cc1cccc(C(F)(F)F)c1`, the Potency entry in experiment [1] and in experiment [3] was “inactive” throughout. Moreover, the activity (max response) in [2] was -4.65%.
As to `C[C@H]1CCC/C=C/C2C[C@H](O)C[C@H]2[C@H](O)/C=C/C(=O)O1` (some centres not stated), the Potency in experiment [1] was 184 nM (active) and 148 nM (active); in [4], 92 nM (active) and 118 nM (active); in experiment [3], 0.224 µM (active).
For `CC(NC(C)(C)C)C(=O)c1cccc(Cl)c1` (configuration not stated), the Potency result in experiment [1], in experiment [11], in [5], in experiment [6], in experiment [7] and in experiment [3] was “inactive” throughout. For the same molecule, the Potency in experiment [12] was 5.9 µM (active). Further, the activity (max response) in experiment [2] was 8.14% and 1.12%.
As for `CC(Cc1ccccc1)NCc1ccccc1Cl` (configuration not stated), the Potency entry in [1] and in experiment [3] was “inactive” throughout. In addition, the activity (max response) in experiment [2] was -8.69%.
On to `C#C[C@]1(O)C=C[C@H]2[C@@H]3CCC4=CC(=O)CC[C@@H]4[C@H]3CC[C@@]21CC`, for which the Potency result in [1] is “inactive”. In addition, the activity (max response) in experiment [2] is -4.27% and 2.85%.
For the molecule `COP(=S)(OC)Oc1ccc(S(N)(=O)=O)cc1`, the Potency entry in [1] and in [3] was “inactive” each time. Besides, the activity (max response) in experiment [2] was 5.57%.
Turning to `C/C=C(\C)C(=O)N[C@@H](c1ccccc1)[C@@H](O)C(=O)O[C@H]1C[C@@]2(O)[C@@H](OC(=O)c3ccccc3)[C@@H]3[C@]4(OC(C)=O)CO[C@@H]4C[C@H](O)[C@@]3(C)C(=O)[C@H](OC(C)=O)C(=C1C)C2(C)C`, the Potency in [1] was 0.0209 µM (active); in experiment [4], 0.0235 µM (active); in [3], 0.891 µM (active).
With `CNC(=O)Oc1cccc2ccccc12`, the Potency entry in experiment [1] was “inactive”. Moreover, in experiment [2], the activity (max response) was -8.24%.
In the case of `COC[C@H]1OC(=O)c2coc3c2[C@@]1(C)C1=C(C3=O)[C@@H]2CC[C@H](O)[C@@]2(C)C[C@@H]1OC(C)=O`, the Potency was 11.6 µM (active) in experiment [1] and 13.2 µM (active) in experiment [12].
With `C1CCC(NC2CCCCC2)CC1`, the Potency entry in experiment [1], in [4] and in [3] was “inactive” in each case.
On to `CO/C=C(/C(=O)OC)c1ccccc1Oc1cc(Oc2ccccc2C#N)ncn1`, for which the Potency in experiment [1] was 13.7 µM (active); in experiment [4] it was 8.63 µM (active); in experiment [3] it was 7.94 µM (active).
